# 4MU fluor = compound fluoresces in the 4-MU spectral region. compound autofluorescence, 340/450 nm, 4-MU equivalents; active compounds read high. max dye-equivalent concentration, M. hit rate 11% among 59,000. AID 589; in the data active = max dye-equivalent concentration above about 10 nM; inconclusive = mostly about 1.1 nM to 9.6 nM
#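 Intrinsic fluorescence at 340/450 nm (ex/em) was read after 15 min at room temperature in pH 8.0, 100 mM Tris. Each compound concentration expressed as 4-MU-equivalent concentration from a six-point 4-MU standard series on each plate.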
# HSD17B inh = HSD17B dehydrogenase inhibition. Q99714. recombinant HSD17B10, NADH fluorescence kinetic. Potency, µM (titrated, usually from 57.1 µM), without a hit: at the top dose activity change, negative = inhibition, hits mostly inhibitors. hit rate 7.6% among 75,000;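 note: the protocol describes HADH2 (HSD17B10) and not the HSD17B4 of the title; potency is the fitted concentration of half-maximal effect; % is set by controls: 0 for no effect and ±100 for the full control effect; nearly all actives have a fitted effect of over 70% in size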
#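 His-tagged E. coli-expressed HADH2 at 20 nM in 100 mM Tris-HCl pH 9.0 with 0.01 % Tween-20, preincubated 15 min with compound at room temperature. Reaction with 1 mM NAD+ and 90 uM beta-hydroxybutyryl coenzyme A; NADH fluorescence (360/450 nm) read kinetically over 4 min, last minus first point.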
# HADH2 inhib = HADH2 (human) dehydrogenase inhibition; Q99714; hit rate 3.4% among 73,000; AID 886; recombinant HADH2, NADH fluorescence, beta-hydroxybutyryl-CoA; Potency, µM (top dose mostly 57.1 µM), inactives show at the highest dose activity change, negative = inhibition, actives largely listed as inhibitors; note: potency is the fitted concentration of half-maximal effect; % is set by controls: 0 for no effect and ±100 for the full control effect; nearly all actives have a fitted effect of over 60% in size
# Target sequence (Q99714 whole entry, looked up, one chain of several): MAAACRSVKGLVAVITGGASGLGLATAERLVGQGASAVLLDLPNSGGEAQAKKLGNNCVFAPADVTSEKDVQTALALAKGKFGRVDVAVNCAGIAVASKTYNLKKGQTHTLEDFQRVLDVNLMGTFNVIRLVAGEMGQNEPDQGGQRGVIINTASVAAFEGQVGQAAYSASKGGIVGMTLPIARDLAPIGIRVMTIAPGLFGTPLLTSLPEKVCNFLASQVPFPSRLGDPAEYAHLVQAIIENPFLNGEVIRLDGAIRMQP
#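 NADH fluorescence (ex 360/em 450 nm) read every 30 s for 4 min; activity taken as last-minus-first time point difference. Enzyme 20 nM, NAD+ 1 mM, beta-hydroxybutyryl-CoA 90 uM, pH 9.0 Tris buffer.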
# AID923 = qHTS Assay for Allosteric/Competitive Inhibitors of Caspase-1: Spectroscopic Profiling in AFC Spectral Region; compound fluorescence, AFC spectral region (405/520 nm); Potency, µM (titrated, usually from 57.5 µM), without a hit: at the top dose fluorescence increase, hits mostly activators; hit rate 1.1% among 75,000; AID 923, 2007; note: potency is the fitted concentration of half-maximal effect; 0% is about no effect
#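 Compound autofluorescence profiled at 405 nm ex/520 nm em during kinetic caspase 1 run (50 nM enzyme, 5 uM Ac-WEHD-AFC, HEPES pH 7.5, 10 mM DTT). Titration up to 57 uM; baseline from regression intercept, normalized to AFC standard curve.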
# CRE-bla Fsk = CRE-bla signaling modulation under forskolin stimulation. CHO CRE-bla reporter (cAMP response element driving beta-lactamase), forskolin EC10, beta-lactamase ratio. hit rate 2.5% among 71,000. AID 662. Potency, µM (top dose mostly 38.2 µM), without a hit: at the highest dose activity change, negative = inhibition, actives largely listed as activators; active = well fitted activation curve with a large enough effect in the signal ratio, with a control signal flat, not every such curve was filed as active; inconclusive = small, poorly fitted or top-dose-only effect, or effect the other way, or a change in a side signal; the % refers to the signal ratio; note: potency is the fitted concentration of half-maximal effect; % of control where 0% means no effect
#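 CHO CRE-bla cells, overnight plating in Opti-MEM with 0.5% dialyzed FBS; cpd titration + EC10 NKH 477, 3 h 37 °C; CCF4 2 h RT; ex 405/em 460 vs 530 ratio → %Activity, AC50.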
# A350 autofl = A350 region autofluorescence | Compound autofluorescence, 340/450 nm, Alexa 350 dye-equivalents; active compounds read high | max dye-equivalent concentration, M | hit rate 11% among 59,000 | AID 590; in the data active = max dye-equivalent concentration above about 10 nM; inconclusive = mostly about 1.1 nM to 9.6 nM
# Starred values were filed as active, the others as inactive; i = inactive; ? = inconclusive; · = no result shown; [ ] = remark or other dose. Hits are enriched below; roughly 14% of the tested compounds scored in any of these assays. Unless noted, calls come from the whole dose curve; as a rule, active = well fitted curve in the direction sought with a large enough effect; inconclusive = small, poorly fitted or top-dose-only effect, or another doubt; inactive = no such curve, though single readings can be large; an effect the other way counts as inactive or inconclusive.
SMILES,4MU fluor,HSD17B inh,HADH2 inhib,AID923,CRE-bla Fsk,A350 autofl
COCC1C2CC[C@H]3C(OCc4ccc(F)cc4C(F)(F)F)OC[C@]4(C)[C@H]3C2=C(CN4C(=O)OC(C)(C)C)[C@H](C)C1COC (some centres undefined),·,-18.8%,0.2%,2.1%,?,·
Cc1ccc(NC(=O)Nc2cccs2)cc1,·,-13.3%,15.8µM*,-0.6%,·,·
N#Cc1nc(-c2ccccc2Cl)oc1NCc1ccco1,i,?,32.2%,-1.8%,?,i
O=S(=O)(c1ccc2c(c1)OCCO2)N1CCN(c2cccc(Cl)c2)CC1,i,-2.3%,5.2%,0.0%,?,i
C/C=C/c1ccc(Oc2nnnn2-c2ccc(C(N)=O)cc2)c(OC)c1,i,18.4%,18.1%,-1.1%,0.9%,i
CC1=C(C(=O)OCc2ccccc2)C(c2ccoc2)C(C#N)=C(N)O1 (centres undefined),i,-13.9%,-16.8%,3.3%,1.6%,?
COCCN(CC(=O)NCc1ccccc1)C(=O)CCC(=O)Nc1ccccn1,1.95e-07M*,25.1µM*,-2.5%,0.5%,?,2.09e-07M*
c1ccc(Cn2nnnc2C(c2cccnc2)N2CCN(c3ccccc3)CC2)cc1 (centres undefined),i,7.5%,-11.0%,-1.0%,1.0%,i
CCCCNC(=O)C(c1ccc(OCC(=O)OC)c(C(=O)OC)c1)N(CCc1ccccn1)C(=O)CCCCCN1C(=O)NC(c2ccc(-c3ccccc3)cc2)C(C(=O)OCc2ccccc2)=C1C (centres undefined),·,-8.4%,14.0%,-0.3%,?,·
Cc1ccc(NC(=O)COc2ccc3oc4c(c3c2)CCCC4)nc1,i,5.3%,11.9%,2.3%,2.8%,i
COc1ccc(C2=NOC(CN3C(=O)c4ccccc4S3(=O)=O)C2)cc1 (centres undefined),i,?,7.6%,-1.2%,-5.7%,i
CC(=O)c1cc2c(=O)c3cc(C)ccc3oc2nc1C,2.54e-08M*,?,13.6%,-1.0%,18.6%,2.74e-08M*
Cc1cc2cc(CCNS(C)(=O)=O)c(=O)[nH]c2cc1C,i,31.6µM*,-24.7%,0.6%,-20.2%,?
C=CCC1C=CC(OC(=O)OCC)C(COC(=O)OCC)O1 (centres undefined),·,6.8%[11.4 µM],5.7%[11.4 µM],1.7%[11.5 µM],·,·
c1ccc(-c2noc(-c3cccc4ccccc34)n2)cc1,?,31.6µM*,?,2.1%,13.1%,?
COc1ccc2[nH]c(=O)c(CN(C(=O)c3ccncc3)C(C)(C)C)cc2c1,7.18e-08M*,?,5.7%,7.1%,?,9.09e-08M*
CC(=O)OCc1ccco1,·,1.9%,7.0%,-6.8%,-2.5%,·
COC(=O)c1ccc(C23CC4(C2)[C@H](CN(CC2CCCCC2)[C@@H]4c2ccccc2)C3c2ccc(C(F)(F)F)cc2)cc1 (some centres undefined),·,-4.3%,·,-0.2%,·,·
CC(C)(C)N1C(=O)[C@H]2[C@H]3[C@H](O)[C@H](O)C/C(=N/OCc4ccccc4)[C@H]3CC[C@@H]2C1=O,·,4.0%[11.4 µM],0.3%[11.4 µM],-0.7%[11.5 µM],·,·
COc1ccc(N2CCN(C(=O)CN3C(=O)c4ccccc4S3(=O)=O)CC2)cc1,i,0.9%,5.0%,0.4%,-5.6%,i
O=C1C(Cl)=C(Nc2ccccc2O)C(=O)N1c1ccccc1,i,-14.5%,1µM*,0.0%,-5.8%,i
CCN(C(=O)c1cnc(N2CCN(c3ncccn3)CC2)c2ccccc12)c1cccc(Cl)c1,5.63e-08M*,31.6µM*,39.8µM*,3.3%,?,3.98e-08M*
O=C(O)c1ccc2c(c1C(=O)O)C(=O)OC2(c1ccc(O)cc1)c1ccc(O)cc1,i,4.3%[11.4 µM],-1.4%[11.4 µM],-2.5%[11.5 µM],14.8%[7.6 µM],i
O=C(Nc1ccc(-c2nc3ccccc3o2)c(O)c1)c1cc(-n2cnnc2)ccc1Cl,1.29e-07M*,20µM*,25.1µM*,-2.0%,?,1.37e-07M*
COc1ccccc1CCn1c(=O)cnc2cncnc21,i,4.3%,-5.3%,2.4%,?,i
SMILES,4MU fluor,HSD17B inh,HADH2 inhib,AID923,CRE-bla Fsk,A350 autofl
CNc1ccc(O)cc1,·,7.94µM*,?,6.3%,-4.8%,·
Cc1cc(NS(=O)(=O)c2ccc(-c3ccccc3)cc2)no1,i,-5.2%,-3.3%,0.7%,0.3%,i
CC(C)(C)N(Cc1cc2ccccc2[nH]c1=O)C(=O)c1cccnc1,i,-5.5%,14.5%,0.6%,-4.4%,i
CCOC(=O)c1sc2nc(N3CCOCC3)c3c(c2c1N)CCC3,5.53e-07M*,12.6µM*,?,7.0%,10µM*,7.54e-07M*
COCCNc1nc(-c2c(C)noc2C)nc2ccccc12,i,?,-15.6%,0.6%,?,i
C=CC[C@@H]1C=C[C@@H](O/N=C2/C[C@@H](O)[C@@H](O)[C@@H]3[C@@H]4C(=O)N(CC)C(=O)[C@H]4CC[C@@H]23)[C@@H](CO)O1,·,2.5%[11.4 µM],-11.4%[11.4 µM],0.1%[11.5 µM],·,·
COc1cc(-c2nc(-c3ccccn3)no2)cc(OC)c1OC,·,1.5%,5.1%[11.4 µM],1.1%,1.26µM*,·
C#CCCCO/N=C1/C[C@@H](O)[C@@H](O)[C@@H]2[C@@H]3C(=O)N(Cc4ccc5c(c4)OCO5)C(=O)[C@H]3CC[C@H]12,·,4.5%[11.4 µM],6.8%[11.4 µM],3.3%[11.5 µM],·,·
COC(=O)c1ccc(C(NC(=O)OCc2ccccc2)/C(=C/[C@@H](C)C(=O)NCCF)c2cccnc2)cc1 (some centres undefined),·,-5.2%,5.9%,-1.1%,-10.0%,·
CN(C)S(=O)(=O)c1ccc(C(=O)Nc2nnc(Cc3ccccc3)s2)cc1,?,0.7%,-10.8%,0.7%,-6.4%,?
Cc1nc2ccc(F)cc2cc1C(=O)NC(C)C,i,2.9%,5.0%,1.2%,?,i
Nc1ncnc2nn([C@H]3O[C@@H](CO)[C@@H](O)[C@H]3O)nc12,i,-5.0%[11.4 µM],9.3%[11.4 µM],4.5%[11.5 µM],1.2%[7.6 µM],i
Nn1c(SCC(=O)NC2CCCc3ccccc32)nnc1-c1cccs1 (centres undefined),i,7.8%,4.4%,-0.1%,?,i
Cc1nc(NS(=O)(=O)c2cccs2)c2c3c(sc2n1)CCC3,?,-19.3%,14.2%,-2.4%,5.1%,?
COC(=O)c1ccc(C(=O)OC)c(NC(=O)c2cc3ccccc3o2)c1,6.04e-08M*,·,·,·,·,6.11e-08M*
COC(=O)[C@H](CCSC)NC(=O)Nc1ccc(C)c(C)c1,2.02e-08M*,3.6%,5.5%,1.6%,7.9%,3.13e-08M*

# Compound activity deposited in PubChem by National Center for Advancing Translational Sciences (NCATS).
